From PubChem BioAssay (NCATS)
Several values for one entry are separate records, joined by “and”; a condition that tells them apart may be missing. Equal entries are not always repeated. A number with no mark means an inactive call. Records with an inconclusive call do not appear. Activity calls are given as the source filed them. Calls come from the whole dose curve; as a rule, active = well fitted curve in the direction sought with a large enough effect; inconclusive = small, poorly fitted or top-dose-only effect, or another doubt; inactive = no such curve, though single readings can be large; an effect the other way counts as inactive or inconclusive.

Tests used:
[1] = molecular target: Tyrosine-protein kinase Yes (Homo sapiens) (UniProt P07947); test: qHTS for small molecule inhibitors of Yes1 kinase: Primary Screen (AID 686947); note: nearly all actives have a fitted effect of over 60% in size; note: potency is the fitted concentration of half-maximal effect
Method in brief: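 In this qHTS format, inhibition is expressed relative to DMSO controls with enzyme (maximum) and without enzyme (minimum). The 60 min room-temperature reaction uses 0.1 mM ATP, with ADP detected by luminescence.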

[2] = qHTS for small molecule inhibitors of Yes1 kinase: Counter Assay (AID 686950);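 note: no kinase present so only ADP-Glo detection of a fixed ADP amount is tested; luminescence from ADP-Glo reporting ADP in a fixed ATP and ADP mixture; series mostly up to about 77 µM; 0% = DMSO wells with ATP plus ADP and -100% = ATP-only wells without ADP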
Method in brief: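 No kinase present; 0.08 mM ATP + 0.02 mM ADP in 50 mM Tris pH 7.5, 10 mM MgCl2, 150 mM NaCl, 1 mM DTT; 20 min compound preincubation, 60 min RT, ADP-Glo luminescence, normalized to ATP/ADP (max) and ATP-only (min).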

[3] = qHTS Assay for Identifying Gametocytocidal Compounds (AID 743244); note: potency is the fitted concentration of half-maximal effect;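 for max response: % is set by controls: 0 for no effect and ±100 for the full control effect; actives lower the fluorescent signal which means gametocytes are killed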; conditions: P. falciparum 3D7 stage III-V gametocytes, alamarBlue, 72 h; max response: active compounds read low
Method in brief: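 A resazurin-based viability read-out was applied to mature P. falciparum gametocytes: 72 h compound treatment, then 24 h dye incubation, with falling fluorescence signalling gametocytocidal effect.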

[4] = molecular target: Arylsulfatase A (Homo sapiens) (UniProt P15289); test: qHTS screen for enhancers of Arylsulfatase A (ASA1): LOPAC Validation Assay (AID 720538); note: 0% is about no effect
Method in brief: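 Cell-based enhancement test: residual ASA activity in SV40-transformed I179S patient fibroblasts is measured by pNCS turnover (0.5mM final, 14h, room temperature) following 48h compound incubation; higher fluorescence indicates activation.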

[5] = qHTS for compounds that reverse cellular toxicity of Amyloid beta (A-beta) peptide in yeast: LOPAC Validation Assay (AID 720559);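 note: plate controls were DMSO for no effect and equimolar ferric chloride plus clioquinol rescue for full effect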
Method in brief: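 Here, A-beta-toxic yeast grow with test compounds at 30 C for 48 hr before optical density at 600 nm is recorded; data are normalized against DMSO and the FeCl3-clioquinol control.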

[6] = qHTS for Activators of Parkin Expression: LOPAC Validation Assay (NLuc Reporter) (AID 720572)
Method in brief: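 NLuc signal, read 10 min after reagent and following a prior FLuc read, is normalized to DMSO (0) and positive controls (100%). Cells: neuronal Parkin-promoter coincidence reporter line; compounds tested 7-point, 24 h, 37 C, 5% CO2.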

[7] = qHTS for Activators of Parkin Expression: LOPAC Validation Assay (FLuc Reporter) (AID 720573; note: potency is the fitted concentration of half-maximal effect); conditions: Cell line, PRKN promoter firefly luciferase reporter
Method in brief: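 Readout is FLuc luminescence from neuronal reporter cells (Parkin promoter, FLuc plus NLuc) after 24 h compound exposure in dose response. Values normalized to neutral DMSO and positive-control compounds.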

[8] = molecular target: T1, Hexokinase-4 (Homo sapiens) + Glucokinase regulatory protein (Homo sapiens) (UniProt P35557+Q14397); test: qHTS assay for inhibitors of recombinant human GCK-GKRP interaction: Diaphorase-coupled assay (AID 743205)
Method in brief: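 Signal derives from resorufin generated by diaphorase, linked to GCK turnover of glucose (5 mM) and ATP (0.4 mM). Enzyme complex was added after a 20-minute compound preincubation and monitored for 30 minutes.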

[9] = molecular target: T1, Hexokinase-4 (Homo sapiens) + Glucokinase regulatory protein (Homo sapiens); test: qHTS assay for inhibitors of recombinant human GCK-GKRP interaction: ADP-Glo assay (AID 743206);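 note: plate controls were DMSO plus enzyme for no effect and no enzyme for full effect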
Method in brief: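 Pin-transferred compounds meet a 15 nM GST-GCK/15 nM FLAG-GKRP/2 uM S6P mix (dispense concentrations). ATP is then added to 0.4 mM final with 5 mM glucose, and the reaction runs 60 min at room temperature. ADP is quantified luminescently.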

[10] = molecular target: T1, Hexokinase-4 (Homo sapiens) + Glucokinase regulatory protein (Homo sapiens); test: qHTS assay for inhibitors of recombinant human GCK-GKRP interaction: HTRF assay (AID 743207);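 note: 0% = DMSO with GCK present and -100% = DMSO wells lacking GCK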
Description: Glucokinase (GCK) is a glucose sensor in hepatocytes and pancreatic beta-cells. Hepatic GCK is regulated by glucokinase regulatory protein (GKRP), which is predominantly localized to the liver. GKRP binds to GCK inhibiting its activity in the fasting state while in the presence of glucose the GKRP is displaced. There is an additional layer of regulation by fructose 1-phosphate and fructose 6-phosphate, which inhibit and enhance the GCK-GKRP interaction, respectively. GCK plays a role in glucose homeostasis and there is an interest in the development of strategies to activate GCK to lower blood glucose levels in type 2 diabetes. To date the majority of effort has focused on direct activation of GCK and the assays developed herein look to activate GCK by inhibiting its binding to GKRP. […]
3 uL of 5 nM GST-GCK and 5 nM FLAG-GKRP proteins with 2 uM S6P (columns 1-2, 4-48; Millipore, Billerica, MA) are dispensed into Greiner, white solid-bottom 1536-well assay plates; columns 3 receive buffer without GCK as a control for maximum inhibition. […] Plates were read on an Envision plate reader (PerkinElmer, Shelton, CT, USA) with excitation at 320 nm and dual-wavelength detection at the Fret donor wavelength (615 nm) and the FRET acceptor wavelength (665 nm).

T1 sequence (P35557 whole entry, looked up): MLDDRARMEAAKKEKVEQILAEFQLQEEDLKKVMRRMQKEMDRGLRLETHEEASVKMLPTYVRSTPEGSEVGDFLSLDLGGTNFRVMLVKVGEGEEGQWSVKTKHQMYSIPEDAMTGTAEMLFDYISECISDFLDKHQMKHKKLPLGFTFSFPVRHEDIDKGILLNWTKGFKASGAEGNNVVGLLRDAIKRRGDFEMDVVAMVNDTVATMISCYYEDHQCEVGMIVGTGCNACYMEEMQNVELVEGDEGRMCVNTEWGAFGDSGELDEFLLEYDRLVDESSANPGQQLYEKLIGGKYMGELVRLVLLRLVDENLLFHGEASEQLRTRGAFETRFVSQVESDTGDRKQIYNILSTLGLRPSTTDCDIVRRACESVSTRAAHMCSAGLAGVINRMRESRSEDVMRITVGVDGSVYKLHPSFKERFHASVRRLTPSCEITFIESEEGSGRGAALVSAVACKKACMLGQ
T1 sequence (Q14397 whole entry, looked up): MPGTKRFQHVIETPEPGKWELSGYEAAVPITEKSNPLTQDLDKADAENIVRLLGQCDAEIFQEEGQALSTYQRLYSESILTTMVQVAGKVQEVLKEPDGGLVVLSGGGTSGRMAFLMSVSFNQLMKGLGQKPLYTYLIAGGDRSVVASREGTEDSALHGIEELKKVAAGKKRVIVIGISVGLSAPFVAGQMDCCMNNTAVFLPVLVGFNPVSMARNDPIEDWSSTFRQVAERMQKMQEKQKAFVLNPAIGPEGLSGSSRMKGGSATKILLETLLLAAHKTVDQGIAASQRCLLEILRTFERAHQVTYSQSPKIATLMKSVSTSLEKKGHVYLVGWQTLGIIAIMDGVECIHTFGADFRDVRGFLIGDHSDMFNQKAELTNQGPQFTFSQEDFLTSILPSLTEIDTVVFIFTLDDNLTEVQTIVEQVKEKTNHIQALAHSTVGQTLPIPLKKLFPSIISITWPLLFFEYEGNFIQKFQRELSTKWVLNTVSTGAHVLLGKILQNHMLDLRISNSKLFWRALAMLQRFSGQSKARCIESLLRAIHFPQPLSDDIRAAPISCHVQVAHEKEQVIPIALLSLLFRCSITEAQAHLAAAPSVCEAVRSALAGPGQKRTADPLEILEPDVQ
Sequence of Tyrosine-protein kinase Yes (Homo sapiens) (P07947 whole entry, looked up): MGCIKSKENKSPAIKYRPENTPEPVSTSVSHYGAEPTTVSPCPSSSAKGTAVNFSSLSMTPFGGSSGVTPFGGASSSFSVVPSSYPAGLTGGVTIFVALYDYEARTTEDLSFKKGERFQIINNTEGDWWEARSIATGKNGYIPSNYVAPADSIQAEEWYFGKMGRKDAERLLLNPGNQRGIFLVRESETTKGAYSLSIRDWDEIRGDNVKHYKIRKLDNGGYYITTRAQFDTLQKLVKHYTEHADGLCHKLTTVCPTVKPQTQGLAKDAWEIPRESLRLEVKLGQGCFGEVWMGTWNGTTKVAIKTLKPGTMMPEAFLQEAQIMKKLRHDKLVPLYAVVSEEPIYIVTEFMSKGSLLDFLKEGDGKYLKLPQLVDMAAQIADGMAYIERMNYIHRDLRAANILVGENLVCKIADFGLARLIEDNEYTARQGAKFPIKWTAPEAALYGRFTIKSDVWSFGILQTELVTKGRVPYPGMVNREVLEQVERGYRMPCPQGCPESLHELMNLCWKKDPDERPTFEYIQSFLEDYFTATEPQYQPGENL
Sequence of Arylsulfatase A (Homo sapiens) (P15289 whole entry, looked up): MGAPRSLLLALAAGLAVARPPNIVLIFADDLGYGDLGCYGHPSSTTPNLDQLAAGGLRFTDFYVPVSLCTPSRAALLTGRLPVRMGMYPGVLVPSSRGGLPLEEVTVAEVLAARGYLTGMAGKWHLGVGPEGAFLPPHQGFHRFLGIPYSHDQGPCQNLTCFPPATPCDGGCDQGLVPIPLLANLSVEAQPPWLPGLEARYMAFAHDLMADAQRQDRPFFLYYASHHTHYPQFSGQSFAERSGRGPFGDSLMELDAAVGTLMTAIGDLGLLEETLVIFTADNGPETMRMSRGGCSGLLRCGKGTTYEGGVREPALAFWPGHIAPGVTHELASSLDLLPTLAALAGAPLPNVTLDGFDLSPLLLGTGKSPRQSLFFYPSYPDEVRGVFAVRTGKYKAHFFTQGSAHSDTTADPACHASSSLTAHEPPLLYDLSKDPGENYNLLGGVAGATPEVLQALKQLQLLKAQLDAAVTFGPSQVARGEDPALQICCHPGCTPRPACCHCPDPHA

CCN1CCN(CC(=O)Nc2ccc(-c3cccc4c(=O)cc(N5CCOCC5)oc34)c3sc4ccccc4c23)CC1
Potency [1]: inactive | outcome [2]: inactive | Potency [3]: 29.6 µM (active)

COc1ccc(OC)c(-c2nnc3ccc(-c4ccc(OC)c(O[C@@H]5CCOC5)c4)nn23)c1
Potency [1]: inactive | outcome [2]: inactive | max response [3]: -15.7%

CN1CCC(CNc2ccc3ncc(-c4cccc(OC(F)(F)F)c4)n3n2)CC1
Potency [1]: 0.0972 µM (active) | outcome [2]: inactive | Potency [3]: 9.35 µM (active)

Nc1nccc(Oc2ccc(NC(=O)c3c[nH]cc(-c4ccc(F)cc4)c3=O)cc2F)c1Cl
Potency [1]: 48.7 µM (active) | outcome [2]: inactive | max response [3]: -5.48%

N#Cc1c(O)c2c(-c3ccc(-c4ccccc4O)cc3)csc2[nH]c1=O
Potency [1]: inactive | outcome [2]: inactive | max response [3]: 42.7%

CCC(=C(c1ccccc1)c1ccc(OCCN(C)C)cc1)c1ccccc1
Potency [1]: inactive | outcome [2]: inactive | max response [3]: -26.2%

COc1cc2ncn(-c3cc(OCc4ccccc4C(F)(F)F)c(C(N)=O)s3)c2cc1OC
Potency [1]: inactive | outcome [2]: inactive | max response [3]: 18.7%

O=C(NCCCNc1nc(Nc2cccc(NC(=O)N3CCCC3)c2)ncc1I)c1cccs1
Potency [1]: 1.37 µM (active) and 1.22 µM (active) | outcome [2]: inactive | max response [3]: -18.4% and -12.2%

CC(C)(C)c1cc(C(C)(C)C)c(NC(=O)c2c[nH]c3ccccc3c2=O)cc1O
Potency [1]: inactive | outcome [2]: inactive | max response [3]: 7.52%

CN(c1ncccc1CNc1nc(Nc2ccc3c(c2)CC(=O)N3)ncc1C(F)(F)F)S(C)(=O)=O
Potency [1]: 0.194 µM (active) | outcome [2]: inactive | max response [3]: 3.79%

C=CC(=O)Nc1cccc(Oc2nc(Nc3ccc(N4CCN(C)CC4)cc3OC)ncc2Cl)c1
Potency [1]: 4.87 µM (active) | outcome [2]: inactive | Potency [3]: 14.8 µM (active)

Cc1ccc(-c2ncn(-c3ccc(Nc4nccc(-c5cccc(N6CCOCC6)c5)n4)cc3)n2)cn1
Potency [1]: 12.2 µM (active) | outcome [2]: inactive | Potency [3]: 11.8 µM (active)

O=C(O)c1ccc2cc(-c3ccc(O)c(C45CC6CC(CC(C6)C4)C5)c3)ccc2c1
Potency [1]: inactive | outcome [2]: inactive | max response [3]: 9.89%

C[C@]1(CO)CN(c2cc(C(=O)Nc3ccc4c(c3)-c3c(c(C(N)=O)nn3-c3ccc(F)cc3)CC4)c(Cl)cn2)C[C@@]1(C)CO
Potency [1]: inactive | outcome [2]: inactive | max response [3]: -20.6%

C1Cc2[nH]nc(-c3nn[nH]n3)c2C1
Potency [1]: inactive | outcome [2]: inactive | max response [3]: 38.3%

CC(=O)OCC(=O)[C@@]1(O)[C@H](C)C[C@H]2[C@@H]3C=C(C)C4=Cc5c(cnn5-c5ccccc5)C[C@]4(C)[C@@H]3[C@@H](O)C[C@@]21C
Potency [1]: inactive | outcome [2]: inactive | max response [3]: -18.2%

Cn1c2cc(S(C)=O)sc2c2cnn(Cc3cccc(N)c3)c(=O)c21 (stereo not given)
Potency [1]: inactive | outcome [2]: inactive | max response [3]: 8.65%

C=C1C(=CC=C2CCCC3(C)[C@@H]([C@H](C)C=CC=CC(O)(CC)CC)CC[C@@H]23)C[C@@H](O)C[C@@H]1O (stereo not given in full)
Potency [1]: inactive | outcome [2]: inactive | max response [3]: -8.25%

COc1cc2ncnc(Nc3ccc(F)c(Cl)c3)c2cc1NC(=O)C=CCN1CCCCC1
Potency [1]: 0.194 µM (active) | outcome [2]: inactive | Potency [3]: 11.8 µM (active)

C#Cc1cccc(Nc2ncnc3cc(OC)c(OCCCCCCC(=O)NO)cc23)c1
Potency [1]: 1.73 µM (active) | outcome [2]: inactive | Potency [3]: 1.71 µM (active)

COc1cccc2nc(-c3cccs3)nc(NN3C(=O)C=C(C)C3=O)c12
Potency [1]: inactive | outcome [2]: inactive | max response [3]: 19.8%

C[C@@H](Oc1cc(-n2cnc3ccc(CN4CCN(C)CC4)cc32)sc1C(N)=O)c1ccccc1C(F)(F)F
Potency [3]: 18.7 µM (active)

Cc1ccc(C(=O)Nc2ccc(CN3CCN(C)CC3)c(C(F)(F)F)c2)cc1C#Cc1cnc2cccnn12
outcome [2]: inactive | Potency [3]: 18.7 µM (active)

CN[C@H]1CCc2cc(OC)c(OC)c(OC)c2-c2ccc(OC)c(=O)cc21
max response [3]: -7.45%

O=c1c2ccccc2nc2n1CCc1c-2[nH]c2ccccc12
outcome [4]: inactive | outcome [5]: inactive | outcome [6]: inactive | Potency [7]: 0.82 µM (active) | outcome [8]: inactive | outcome [9]: inactive | outcome [10]: inactive | max response [3]: 16.8%

C1=CCOCc2cc(ccc2OCCN2CCCC2)Nc2nccc(n2)-c2cccc(c2)OCC1
max response [3]: 17.1%

CC[C@@H]1C(=O)N(C)c2cnc(Nc3ccc(C(=O)NC4CCN(C)CC4)cc3OC)nc2N1C1CCCC1
Potency [3]: 2.35 µM (active)

CC(C)(C)c1cnc(CSc2cnc(NC(=O)C3CCNCC3)s2)o1
outcome [2]: inactive | Potency [3]: 4.18 µM (active)

C[C@@H](Oc1cc(-c2cnn(C3CCNCC3)c2)cnc1N)c1c(Cl)ccc(F)c1Cl
outcome [2]: inactive | Potency [3]: 7.43 µM (active)

C[C@@]12O[C@@H](C[C@]1(O)CO)n1c3ccccc3c3c4c(c5c6ccccc6n2c5c31)CNC4=O
outcome [2]: inactive

Cc1nc2ccc(CN(C)c3ccc(C(=O)N[C@@H](CCC(=O)O)C(=O)O)s3)cc2c(=O)[nH]1
max response [3]: 16% and -8.64%

CS(=O)(=O)N1CCN(Cc2cc3nc(-c4cccc5[nH]ncc45)nc(N4CCOCC4)c3s2)CC1
outcome [2]: inactive

COc1ccc(CC2c3cc(OC)c(OC)cc3CC[N+]2(C)CCC(=O)OCCCCCOC(=O)CC[N+]2(C)CCc3cc(OC)c(OC)cc3C2Cc2ccc(OC)c(OC)c2)cc1OC (stereo not given)
max response [3]: 8.81%

Cn1cc(-c2[nH]c3cc(NC(=O)[C@H](N)C4CCCCC4)cc4c3c2C=NNC4=O)cn1
Potency [3]: 23.5 µM (active)

O=C(O)CO.[NH2-].[NH2-].[Pt+2]
max response [3]: -5.78%

CN1c2cc(O)c(N=NC(N)=O)cc2CC1S(=O)(=O)O (stereo not given)
max response [3]: 13%

CC[C@H](CO)Nc1nc(NCc2ccccc2)c2ncn(C(C)C)c2n1
outcome [2]: inactive | max response [3]: -4.23%

Cc1nc2cnc3ccc(C#Cc4cccnc4)cc3c2n1-c1ccc(C(C)(C)C#N)cc1
outcome [2]: inactive

CCN1CCN(Cc2ccc(-c3cc4c(N[C@H](C)c5ccccc5)ncnc4[nH]3)cc2)CC1
Potency [3]: 23.5 µM (active)

CC(C)c1ccc(Cn2ccc3c4c(N)nc(NC5CC5)nc4ccc32)cc1
outcome [2]: inactive | Potency [3]: 14.8 µM (active)

Cc1cc(Nc2cc(N3CCN(C)CC3)nc(Sc3ccc(NC(=O)C4CC4)cc3)n2)n[nH]1
Potency [3]: 23.5 µM (active)

CN(C)CC=CC(=O)Nc1cc2c(Nc3ccc(F)c(Cl)c3)ncnc2cc1O[C@H]1CCOC1
outcome [2]: inactive | Potency [3]: 0.935 µM (active)

COc1cc(C(=O)NS(=O)(=O)c2ccccc2C)ccc1Cc1cn(C)c2ccc(NC(=O)OC3CCCC3)cc12
max response [3]: 2.7%

NC(=O)Nc1cc(-c2cccc(F)c2)sc1C(=O)N[C@H]1CCCNC1
outcome [2]: inactive | Potency [3]: 18.7 µM (active)

CC(C)=CCCC(C)=CCCC(C)=CCSc1ccccc1C(=O)O
max response [3]: 2.41%

COc1cc2c(Nc3ccc(NC(=O)c4ccccc4)cc3)ncnc2cc1OCCCN1CCOCC1
max response [3]: -17.9%

COc1cc(OC2CCN(C)CC2)ccc1Nc1ncc2c(n1)n(C1CCCC1)c(=O)n2C
outcome [2]: inactive

COc1cc2c(Oc3ccc4[nH]c(C)cc4c3F)ncnc2cc1OCCCN1CCCC1
outcome [2]: inactive | Potency [3]: 18.7 µM (active)

COc1cc(=C2C=c3ccccc3=N2)[nH]c1=Cc1[nH]c(C)cc1C
Potency [3]: 7.43 µM (active)

CNc1nccc(-c2cccnc2Oc2cc(C(=O)Nc3cccc(C(F)(F)F)c3)ccc2C)n1
outcome [2]: inactive | max response [3]: 8.44%

C=CC(=O)N1CCC[C@@H](n2nc(-c3ccc(Oc4ccccc4)cc3)c3c(N)ncnc32)C1
outcome [2]: inactive

CC(=O)c1c(C)c2cnc(Nc3ccc(N4CCNCC4)cn3)nc2n(C2CCCC2)c1=O
outcome [2]: inactive | Potency [3]: 7.43 µM (active)

CNC(=O)c1cc(Oc2ccc(NC(=O)Nc3cc(C(C)(C)C)nn3-c3ccc4ncccc4c3)c(F)c2)ccn1
outcome [2]: inactive | max response [3]: -28.6%

COc1cc2c(Oc3ccc(NC(=O)C4(C(=O)Nc5ccc(F)cc5)CC4)cc3F)ccnc2cc1OCCCN1CCOCC1
outcome [2]: inactive | Potency [3]: 18.7 µM (active)
